Source: PubChem BioAssay (NCI)
Compounds without any hit were thinned out: in the full panel of roughly 83,000, 20% have a hit.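 Assay: single dose, 48 h. Readout: percent growth (0 = no net growth; negative = cell death). Active: <10.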 Values without a mark were called inactive. Activity calls are given as the source filed them.

Legend:
Experiment in all cases: NCI-60 one-dose screen, 48 h (100 = growth as untreated, 0 = no growth, -100 = all killed)
Settings in all cases: 10 µM unless noted
[1] = system: DU-145 prostate
[2] = system: K-562 leukemia
[3] = system: MALME-3M melanoma
[4] = system: MDA-MB-231 breast
[5] = system: RXF 393 renal
[6] = system: SF-268 CNS
[7] = system: SF-295 CNS
[8] = system: SF-539 CNS
[9] = system: UACC-257 melanoma
[10] = system: M14 melanoma
[11] = system: HCT-15 colon
[12] = system: HT29 colon
[13] = system: SNB-75 CNS
[14] = system: SNB-19 CNS
[15] = system: U251 CNS
[16] = system: PC-3 prostate
[17] = system: SK-MEL-5 melanoma
[18] = system: UACC-62 melanoma
[19] = system: LOX IMVI melanoma
[20] = system: SK-MEL-28 melanoma

**Q.** For `COc1ccc(C2CC(c3cccc(Nc4ccnc5cc(Cl)ccc45)c3)=NN2c2ccc(Cl)cc2)cc1` (stereo not given), which growth [1] is on record?
**A.** 79.2%

**Q.** And the growth [2]?
**A.** 12.8%

**Q.** What about the growth [3] of the same compound?
**A.** 74.6%

**Q.** What about the growth [4] of the same compound?
**A.** 75.5%

**Q.** What about the growth [5] of the same compound?
**A.** 105%

**Q.** What about the growth [6] of the same compound?
**A.** 55.1%

**Q.** What about the growth [7] of the same compound?
**A.** 30.7%

**Q.** What about the growth [8] of the same compound?
**A.** -31.5% (active)

**Q.** And the growth [9]?
**A.** 70.7%

**Q.** And the growth [10]?
**A.** 28.3%

**Q.** What about the growth [11] of the same compound?
**A.** 42.5%

**Q.** What about the growth [12] of the same compound?
**A.** 64.2%

**Q.** What about the growth [13] of the same compound?
**A.** 79.7%

**Q.** And the growth [14]?
**A.** 94.8%

**Q.** And the growth [15]?
**A.** 65%

**Q.** And the growth [16]?
**A.** 60.7%

**Q.** And the growth [17]?
**A.** 53.4%

**Q.** What about the growth [18] of the same compound?
**A.** 9.78% (active)

**Q.** And the growth [19]?
**A.** 47.4%

**Q.** And the growth [20]?
**A.** 65.8%

**Q.** `CN(C)CCOc1nc2c3ccncc3cc(-c3cccc(Cl)c3)c2c2cnccc12` was tested. Which growth [1] did it give?
**A.** 30.7%

**Q.** What about the growth [2] of the same compound?
**A.** -34.7% (active)

**Q.** What about the growth [3] of the same compound?
**A.** 40.1%

**Q.** What about the growth [4] of the same compound?
**A.** 24%

**Q.** And the growth [5]?
**A.** 1.01% (active)

**Q.** What about the growth [6] of the same compound?
**A.** 35.1%

**Q.** And the growth [7]?
**A.** 31.6%

**Q.** What about the growth [8] of the same compound?
**A.** 32%

**Q.** What about the growth [9] of the same compound?
**A.** 47.3%

**Q.** And the growth [10]?
**A.** 26%

**Q.** And the growth [11]?
**A.** 22.1%

**Q.** What about the growth [12] of the same compound?
**A.** 17%

**Q.** What about the growth [13] of the same compound?
**A.** 39.8%

**Q.** And the growth [14]?
**A.** 28.4%

**Q.** And the growth [15]?
**A.** 28%

**Q.** And the growth [16]?
**A.** 30.1%

**Q.** What about the growth [17] of the same compound?
**A.** 10.8%

**Q.** And the growth [18]?
**A.** 24.6%

**Q.** What about the growth [19] of the same compound?
**A.** 5.79% (active)

**Q.** And the growth [20]?
**A.** 13.3%

**Q.** For `CCN(CC)C(Cl)=Nc1ccc(Cl)cc1`, which growth [1] is on record?
**A.** 119%

**Q.** And the growth [2]?
**A.** 121%

**Q.** What about the growth [3] of the same compound?
**A.** 116%

**Q.** What about the growth [4] of the same compound?
**A.** 102%

**Q.** What about the growth [5] of the same compound?
**A.** 107%

**Q.** And the growth [6]?
**A.** 106%

**Q.** And the growth [7]?
**A.** 97.1%

**Q.** What about the growth [8] of the same compound?
**A.** 106%

**Q.** And the growth [9]?
**A.** 98.8%

**Q.** And the growth [10]?
**A.** 107%

**Q.** What about the growth [11] of the same compound?
**A.** 98.1%

**Q.** What about the growth [12] of the same compound?
**A.** 97.3%

**Q.** What about the growth [13] of the same compound?
**A.** 88.5%

**Q.** What about the growth [14] of the same compound?
**A.** 95.5%

**Q.** What about the growth [15] of the same compound?
**A.** 94%

**Q.** What about the growth [16] of the same compound?
**A.** 103%

**Q.** What about the growth [17] of the same compound?
**A.** 102%

**Q.** What about the growth [18] of the same compound?
**A.** 102%

**Q.** And the growth [19]?
**A.** 102%

**Q.** What about the growth [20] of the same compound?
**A.** 106%

**Q.** With `NC(=O)c1noc(C(=O)c2ccccc2)c1N` as the compound, how does the growth [1] read?
**A.** 104%

**Q.** And the growth [2]?
**A.** 89.5%

**Q.** And the growth [3]?
**A.** 101%

**Q.** What about the growth [4] of the same compound?
**A.** 109%

**Q.** And the growth [5]?
**A.** 96.2%

**Q.** What about the growth [6] of the same compound?
**A.** 98.4%

**Q.** What about the growth [7] of the same compound?
**A.** 98.9%

**Q.** And the growth [8]?
**A.** 107%

**Q.** And the growth [9]?
**A.** 102%

**Q.** And the growth [10]?
**A.** 110%

**Q.** And the growth [11]?
**A.** 89.4%

**Q.** And the growth [12]?
**A.** 83.6%

**Q.** What about the growth [13] of the same compound?
**A.** 95.9%

**Q.** What about the growth [14] of the same compound?
**A.** 90.4%

**Q.** What about the growth [15] of the same compound?
**A.** 85.8%

**Q.** What about the growth [16] of the same compound?
**A.** 90.9%

**Q.** And the growth [17]?
**A.** 97.9%

**Q.** What about the growth [18] of the same compound?
**A.** 96.6%

**Q.** What about the growth [19] of the same compound?
**A.** 98.8%

**Q.** And the growth [20]?
**A.** 98.6%

**Q.** Which results are given for `Cc1cc(C)c2c(n1)sc1c(Nc3ccc(OCc4ccccc4)cc3)ncnc12`?
**A.** growth [1]: 104%; growth [2]: 95.2%; growth [3]: 88.6%; growth [4]: 109%; growth [5]: 104%; growth [6]: 101%; growth [7]: 101%; growth [8]: 107%; growth [9]: 106%; growth [10]: 108%; growth [11]: 100%; growth [12]: 103%; growth [13]: 108%; growth [14]: 101%; growth [15]: 98.4%; growth [16]: 96.2%; growth [17]: 104%; growth [18]: 105%; growth [19]: 91.7%; growth [20]: 114%

**Q.** How did the growth [1] turn out when `CCSc1ccc([C@@H]2[C@@H](N)C(=O)N2c2cc(OC)c(OC)c(OC)c2)cc1` was run?
**A.** 23.7%

**Q.** And the growth [2]?
**A.** 7.64% (active)

**Q.** What about the growth [3] of the same compound?
**A.** 63.8%

**Q.** And the growth [4]?
**A.** 41%

**Q.** And the growth [5]?
**A.** -17% (active)

**Q.** And the growth [6]?
**A.** 54.6%

**Q.** And the growth [7]?
**A.** 10.2%

**Q.** What about the growth [8] of the same compound?
**A.** -22.6% (active)

**Q.** What about the growth [9] of the same compound?
**A.** 67.7%

**Q.** What about the growth [10] of the same compound?
**A.** -15.5% (active)

**Q.** And the growth [11]?
**A.** 19.9%

**Q.** And the growth [12]?
**A.** 12.1%

**Q.** What about the growth [13] of the same compound?
**A.** 36.2%

**Q.** What about the growth [14] of the same compound?
**A.** 32%

**Q.** What about the growth [15] of the same compound?
**A.** 28.1%

**Q.** And the growth [16]?
**A.** 28.5%

**Q.** And the growth [17]?
**A.** 20%

**Q.** What about the growth [18] of the same compound?
**A.** 33.9%

**Q.** What about the growth [19] of the same compound?
**A.** 50.7%

**Q.** And the growth [20]?
**A.** 61.6%

**Q.** Which growth [1] does the source give for `COc1ccc([C@@H]2[C@@H](Cl)C(=O)N2c2cc(OC)c(OC)c(OC)c2)cc1C` here?
**A.** 12.9%

**Q.** What about the growth [2] of the same compound?
**A.** 9.59% (active)

**Q.** And the growth [3]?
**A.** 76%

**Q.** What about the growth [4] of the same compound?
**A.** 18.3%

**Q.** And the growth [5]?
**A.** 19.8%

**Q.** What about the growth [6] of the same compound?
**A.** 30.2%

**Q.** And the growth [7]?
**A.** 15.7%

**Q.** What about the growth [8] of the same compound?
**A.** 3.27% (active)

**Q.** What about the growth [9] of the same compound?
**A.** 80.7%

**Q.** What about the growth [10] of the same compound?
**A.** 11.7%

**Q.** What about the growth [11] of the same compound?
**A.** 15.8%

**Q.** And the growth [12]?
**A.** 11.1%

**Q.** And the growth [13]?
**A.** 75.6%

**Q.** And the growth [14]?
**A.** 33.6%

**Q.** And the growth [15]?
**A.** 12.9%

**Q.** What about the growth [16] of the same compound?
**A.** 28.9%

**Q.** What about the growth [17] of the same compound?
**A.** -13.8% (active)

**Q.** What about the growth [18] of the same compound?
**A.** 35.3%

**Q.** And the growth [19]?
**A.** 24.4%

**Q.** What about the growth [20] of the same compound?
**A.** 70.7%

**Q.** Which results are given for `CC(C)NC(=O)OCC#CCOC(=O)NC(C)C`?
**A.** growth [1]: 111%; growth [2]: 87.9%; growth [3]: 92.6%; growth [4]: 103%; growth [5]: 113%; growth [6]: 110%; growth [7]: 82.8%; growth [8]: 109%; growth [9]: 105%; growth [10]: 101%; growth [11]: 108%; growth [12]: 104%; growth [13]: 89.5%; growth [14]: 97.5%; growth [15]: 99.5%; growth [16]: 97%; growth [17]: 106%; growth [18]: 99.6%; growth [19]: 104%; growth [20]: 104%
